# Laboratory results taken from PubChem BioAssay (NCATS).
# “And” between values parts separate entries of the source, which are not always exact repeats. Identical values can stand only once. Inconclusive results are not listed. Entries that show only a call come without a potency. Unmarked numbers belong to inactive results. The source made the active and inactive calls. Calls follow the shape of the dose curve; as a rule, active = well fitted curve in the direction sought with a large enough effect; inconclusive = small, poorly fitted or top-dose-only effect, or another doubt; inactive = no such curve, though single readings can be large; an effect the other way counts as inactive or inconclusive.
# Key:
# [1] = target: Cytochrome P450 3A7 (Homo sapiens) (UniProt P24462); assay: Cytochrome P450 family 3 subfamily A member 7 (CYP3A7) small molecule antagonists: luciferase biochemical qHTS assay (AID 1963596); also: nearly all actives have a fitted effect of over 40% in size
# Cytochrome P450 3A7 (Homo sapiens), sequence (P24462 whole entry, looked up): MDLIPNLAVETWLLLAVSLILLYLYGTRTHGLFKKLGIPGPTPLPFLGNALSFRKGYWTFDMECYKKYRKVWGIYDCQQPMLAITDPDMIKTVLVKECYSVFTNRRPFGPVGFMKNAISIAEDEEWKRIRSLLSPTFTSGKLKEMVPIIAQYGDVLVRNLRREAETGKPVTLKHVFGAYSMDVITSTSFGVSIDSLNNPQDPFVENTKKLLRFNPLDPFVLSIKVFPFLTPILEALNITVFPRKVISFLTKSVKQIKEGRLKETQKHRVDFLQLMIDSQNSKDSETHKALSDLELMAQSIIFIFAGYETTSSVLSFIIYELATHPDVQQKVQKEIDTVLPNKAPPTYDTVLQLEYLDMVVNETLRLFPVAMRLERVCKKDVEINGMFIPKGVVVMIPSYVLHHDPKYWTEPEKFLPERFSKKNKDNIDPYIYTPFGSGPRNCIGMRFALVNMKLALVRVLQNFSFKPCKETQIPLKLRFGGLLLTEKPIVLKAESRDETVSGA
# In short: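 Compounds were screened in qHTS format for interference with CYP3A7 turnover of a proluciferin substrate. Reactions ran 1 h at room temperature after NADPH regeneration solution was added, then luciferin product was detected by luminescence.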
# [2] = Viability qHTS for spleen associated tyrosine kinase inhibitor (SYKi) naive MV4-11 cells (AID 1963823); also: nearly all actives have a fitted effect of over 40% in size
# In short: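 SYKi-naive MV4-11 AML cells, 500 per well, were exposed to library compounds for 72 hr at 37 C, 5% CO2. Viability was then read by CellTiter-Glo luminescence after 10 min at room temperature.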
# [3] = Quantitative highthroughput screen to assess conditional lethalithy of NOMO1 cells grown in RPMI1640 with untreated serum (RPMI+s) (AID 1963876); also: nearly all actives have a fitted effect of over 35% in size
# In short: (§1)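 Each medium arm—HPLM with 10% dialyzed FBS, or RPMI1640 with 5 mM glucose and 10% untreated or dialyzed FBS—was screened against an 11-point, 3-fold compound titration for 48 h at 37 °C, with CellTiter-Glo luminescence as endpoint.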
# [4] = Quantitative highthroughput screen to assess conditional lethalithy of NOMO1 cells grown in RPMI1640 with dialyzed fetal bovine serum (RPMI+ds) (AID 1963877); also: nearly all actives have a fitted effect of over 30% in size; as to Viability: series mostly up to about 46 µM
# In short: as §1
# [5] = Quantitative highthroughput screen to assess conditional lethalithy of NOMO1 cells grown in Human Plasma-Like Medium with dialyzed fetal bovine serum (HPLM+ds) (AID 1963878); also: nearly all actives have a fitted effect of over 35% in size
# In short: as §1
# [6] = Quantitative highthroughput screen to assess conditional lethalithy of P12 Ichikawa cells grown in Human Plasma-Like Medium with dialyzed fetal bovine serum (HPLM+ds) (AID 1963879); details: Potency: viability; also: nearly all actives have a fitted effect of over 35% in size; as to Viability: series mostly up to about 46 µM
# In short: as §1
# [7] = Quantitative highthroughput screen to assess conditional lethalithy of P12 Ichikawa cells grown in RPMI1640 with dialyzed fetal bovine serum (RPMI+ds) (AID 1963880); details: Potency: P12-Ichikawa viability; also: nearly all actives have a fitted effect of over 35% in size
# In short: as §1
# [8] = Quantitative highthroughput screen to assess conditional lethalithy of P12 Ichikawa cells grown in RPMI1640 with untreated serum (RPMI+s) (AID 1963881); details: Potency: viability; also: nearly all actives have a fitted effect of over 35% in size; as to Viability: series mostly up to about 46 µM
# In short: as §1
# [9] = Quantitative highthroughput screen to assess conditional lethalithy of SEM cells grown in Human Plasma-Like Medium with dialyzed fetal bovine serum (HPLM+ds) (AID 1963882); also: nearly all actives have a fitted effect of over 35% in size; as to Viability: series mostly up to about 46 µM
# In short: as §1
# [10] = Quantitative highthroughput screen to assess conditional lethalithy of SEM cells grown in RPMI1640 with unreated serum (RPMI+s) (AID 1963883); also: nearly all actives have a fitted effect of over 35% in size
# In short: as §1
# [11] = Quantitative highthroughput screen to assess conditional lethalithy of SEM cells grown in RPMI1640 with dialyzed fetal bovine serum (RPMI+ds) (AID 1963884); also: nearly all actives have a fitted effect of over 35% in size; as to Viability: series mostly up to about 46 µM
# In short: as §1
# [12] = Cellular viability qHTS for adrenocortical cancer (ACC) cell line SW-13 (AID 1963989); details: SW-13 ACC cells viability, CellTiter-Glo, 48 h; activity (max response): stronger effect = lower value; also: nearly all actives have a fitted effect of over 65% in size;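 as to activity (max response): cells grown in serum-free medium with ITS supplement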
# In short: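 Luminescent ATP read-out (CellTiter-Glo, 20 min at room temperature) measured metabolically competent SW-13 cells after 48 h compound treatment. Final concentrations spanned up to 46 uM; bortezomib served as positive control.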
# [13] = Cellular viability qHTS for adrenocortical cancer (ACC) cell line NCI-H295R (AID 1963990); also: nearly all actives have a fitted effect of over 60% in size
# In short: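 IC50 and maximal efficacy derive from four-parameter logistic modelling of titration curves, with reads scaled between DMSO-only wells (0%) and doxorubicin hydrochloride (100% inhibition). Compounds spanned up to 46 uM over 48 h.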
# [14] = Viability qHTS for spleen associated tyrosine kinase inhibitor (SYKi) drug resistant MV4-11 cells (AID 1963824); also: nearly all actives have a fitted effect of over 35% in size
# In short: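 SYK-inhibitor-resistant MV4-11 AML cells were seeded at 500 per well onto compound and cultured 72 hours (37 °C, 5% CO2). CellTiter-Glo was then added, and after 10 min at room temperature, luminescence gave viability.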
# Potency is read from the fitted curve at half-maximal effect.
Compound,Potency [1],Potency [2],Potency [3],Potency [4],Potency [5],Potency [6],Potency [7],Potency [8],Potency [9],Potency [10],Potency [11],activity (max response) [12],Potency [13],Potency [14],Potency [12]
CC(C[N+](C)(C)C)OC(N)=O (stereo unspecified),inactive,inactive,inactive,inactive,inactive,inactive,inactive,inactive,inactive,inactive,inactive,2.28% and -2.17%,inactive,,
CCOC(=O)OC(C)OC1=C(C(=O)Nc2ccccn2)N(C)S(=O)(=O)c2ccccc21 (stereo unspecified),inactive,inactive,,,,,,,,,,,inactive,inactive,
CCCOc1ccc2nc(NC(=O)OC)[nH]c2c1,inactive,263 nM (active),,,,0.0418 µM (active),,0.0418 µM (active),,0.0148 µM (active),0.0209 µM (active),,355 nM (active),,251 nM (active)
CN(c1nccc(=O)[nH]1)C1CCN(c2nc3ccccc3n2Cc2ccc(F)cc2)CC1,inactive,inactive,inactive,inactive,inactive,inactive,inactive,,,inactive,inactive,5.56%,inactive,,
O=C(/C=C/c1ccc(O)c(O)c1)O[C@@H]1C[C@@](OC(=O)/C=C/c2ccc(O)c(O)c2)(C(=O)O)C[C@@H](O)[C@@H]1O,inactive,inactive,,,,,,,,,,,inactive,inactive,
COc1cc(Nc2c(C#N)cnc3cc(OCCCN4CCN(C)CC4)c(OC)cc23)c(Cl)cc1Cl,15.5 µM (active),944 nM (active) and 1.3 µM (active) and 1.18 µM (active),7.43 µM (active),8.33 µM (active),3.72 µM (active),3.72 µM (active),5.26 µM (active),4.69 µM (active),1.66 µM (active),,2.35 µM (active),,4.61 µM (active) and 3.55 µM (active),,4.61 µM (active) and 2 µM (active)
CN(C)[C@@H]1C(=O)C(C(N)=O)=C(O)[C@@]2(O)C(=O)C3=C(O)c4c(O)cccc4C[C@H]3C[C@@H]12,inactive,inactive,,,,,,,,,,,inactive,inactive,
CC[N+](CC)(CC)CCOC(=O)C(C1CCCC1)C1CCCC1,inactive,18800 nM (active),,,,,,,,,,,inactive,11.9 µM (active),
COCCOCC(OC)OC,inactive,inactive,,,,,,,,,,,inactive,inactive,
CC[C@H](C)C(=O)O[C@H]1C[C@H](O)C=C2C=C[C@H](C)[C@H](CC[C@@H](O)C[C@@H](O)CC(=O)O)[C@H]21,inactive,inactive,inactive,inactive,inactive,inactive,inactive,inactive,inactive,inactive,inactive,-19.4%,,,
COc1cc(OC)cc(OC)c1,inactive,inactive,,,,,,,,,,,inactive,inactive,
COc1ccccc1OCC(O)CN1CCN(CC(=O)Nc2c(C)cccc2C)CC1 (stereo unspecified),inactive,inactive,inactive,,inactive,inactive,inactive,inactive,,inactive,inactive,1.47% and 6.99%,inactive,,
Cn1c(NCCN(CCO)CCCc2ccc([N+](=O)[O-])cc2)cc(=O)n(C)c1=O,inactive,inactive,inactive,,,,,,,,,5.91% and 4.46%,inactive,,
CCCCOc1ccc(C(=O)Nc2ccc(F)cc2F)cc1,inactive,inactive,inactive,inactive,,inactive,inactive,inactive,inactive,,inactive,-9.55%,,,
NC(=O)c1cnccn1,inactive,inactive,inactive,,,inactive,inactive,inactive,,inactive,,14.3% and 8.02%,inactive,,
CCN(C)C(=O)Oc1cccc([C@H](C)N(C)C)c1,inactive,inactive,inactive,inactive,inactive,inactive,inactive,inactive,inactive,inactive,inactive,11.5%,inactive,,
Cc1ccc(S(=O)(=O)NC(=O)NN2CC3CCCC3C2)cc1 (stereo unspecified),inactive,inactive,,,,5.9 µM (active),2.96 µM (active),,5.9 µM (active),4.18 µM (active),2.96 µM (active),5.83% and 9.36%,inactive,,
Clc1cccc(Cl)c1NC1=NCCN1,inactive,inactive,inactive,inactive,inactive,inactive,inactive,inactive,inactive,inactive,inactive,13.1%,inactive,,
C=CCOc1ccccc1OCC(O)CNC(C)C (stereo unspecified),inactive,inactive,,,,,,,,,,,inactive,inactive,
CC1(C)OC[C@@H]2O[C@@]3(C(=O)O)OC(C)(C)O[C@H]3[C@@H]2O1,inactive,inactive,,,,,,,,,,,inactive,inactive,
O=C(O)CN(CCN(CC(=O)O)CC(=O)O)CCN(CC(=O)O)CC(=O)O,inactive,inactive,,,,,,,,,,9.05%,,,
